Source: PubChem BioAssay (Tox21)
Calls of active or inactive are those of the source. Unless noted, calls follow the shape of the dose curve; as a rule, active = well fitted curve in the direction sought with a large enough effect in the repeat runs; inconclusive = weak or mixed curves; inactive = no such curve, though single readings can be large; an effect the other way counts as inactive or inconclusive.

Tests used:
[1] = system: thyroid hormone receptor (rat, GH3 cells); test: qHTS assay to identify small molecule agonists of the thyroid receptor (TR) signaling pathway (AID 743066; calls by dose curve; also: potency is read from the fitted curve at half-maximal effect; as to activation: % is scaled to controls: 0 for no effect and ±100 for the full control effect)
[2] = molecular target: Estrogen receptor (Homo sapiens) (UniProt P03372); test: qHTS assay to identify small molecule antagonists of the estrogen receptor alpha (ER-alpha) signaling pathway (AID 743069; active = well fitted curve in the direction sought with a large enough effect in the signal ratio in the repeat runs, not every such curve was filed as active; inconclusive = weak or mixed curves, or effect the other way; inactive = no such curve, though single readings can be large or run the other way; the % refers to the signal ratio; also: potency is read from the fitted curve at half-maximal effect)
In short: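 Beta-lactamase FRET fluorescence is read after 2 hr at room temperature with LiveBLAzer B/G substrate. Before that, ER-alpha-bla HEK293 cells sit 4 hr after plating, then receive compound plus 17beta-estradiol and incubate 18 hr at 37C.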

[3] = qHTS assay to identify small molecule antagonists of the estrogen receptor alpha (ER-alpha) signaling pathway - cell viability counter screen (AID 743074; calls by dose curve;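 also: HEK293 cells carrying ER-alpha-UAS-bla reporter stimulated with 17beta-estradiol; nearly all actives have a fitted effect of over 45% in size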; also: potency is read from the fitted curve at half-maximal effect)
[4] = molecular target: Estrogen receptor (Homo sapiens) (UniProt P03372); test: qHTS assay to identify small molecule agonists of the estrogen receptor alpha (ER-alpha) signaling pathway (AID 743075; calls by dose curve;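 also: HEK293 GripTite cells with ER-alpha and UAS-driven beta-lactamase reporter; % is scaled to controls: 0 for no effect and ±100 for the full control effect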)
[5] = molecular target: Estrogen receptor (Homo sapiens) (UniProt P03372); test: qHTS assay to identify small molecule agonists of the estrogen receptor alpha (ER-alpha) signaling pathway using the BG1 cell line (AID 743079); details: BG1Luc4E2 cells, ERE-luciferase agonist, 22 h; activation: at 70.3 µM (top of the series); also: % is scaled to controls: 0 for no effect and ±100 for the full control effect; nearly all actives have a fitted effect of over 20% in size
[6] = qHTS assay to identify small molecule antagonists of the estrogen receptor alpha (ER-alpha) signaling pathway using the BG1 cell line (AID 743080; calls by dose curve;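 also: BG1 cells stimulated with 17beta-estradiol alongside compound; % is scaled to controls: 0 for no effect and ±100 for the full control effect; nearly all actives have a fitted effect of over 25% in size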)
In short: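 Readout is ONE-Glo luminescence, taken 30 min at room temperature after reagent addition, preceded by a CellTiter-Fluor viability read; BG1-Luc-4E2 cells had received compound and 17beta-estradiol for 21.5 h at 37 C.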

Aromatase (Homo sapiens) = Aromatase (Homo sapiens) (UniProt P11511); test: qHTS assay to identify aromatase inhibitors (AID 743083); also: nearly all actives have a fitted effect of over 55% in size; also: potency is read from the fitted curve at half-maximal effect
[7] = molecular target: Aryl hydrocarbon receptor (Homo sapiens) (UniProt P35869); test: qHTS assay to identify small molecule that activate the aryl hydrocarbon receptor (AhR) signaling pathway (AID 743085); also: nearly all actives have a fitted effect of over 15% in size; also: potency is read from the fitted curve at half-maximal effect
In short: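 Cell line HG2L7.5c1 (human hepatoma, 20× DRE-luc). Plated, 5 h 37C, compound/DMSO added, 24 h 37C. CellTiter-Fluor 30 min 37C → fluorescence; then ONE-Glo 30 min RT → luminescence.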

[8] = molecular target: Peroxisome proliferator-activated receptor gamma (Homo sapiens) (UniProt P37231); test: qHTS assay to identify small molecule agonists of the peroxisome proliferator-activated receptor gamma (PPARg) signaling pathway (AID 743094; active = well fitted activation curve with a large enough effect in the signal ratio in the repeat runs, not every such curve was filed as active; inconclusive = weak or mixed curves, or effect the other way; inactive = no such curve, though single readings can be large or run the other way; the % refers to the signal ratio; also: % is scaled to controls: 0 for no effect and ±100 for the full control effect)
In short: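 Cell-based bla reporter, HEK293H background, PPARg-driven UAS. Pre-incubation 5 h, 37C, 5% CO2. Compound 17 h, 37C. Substrate 1 h RT; fluorescence.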

[9] = qHTS assay to identify small molecule phospholipidosis (PLD) inducers (AID 1259344; active = well fitted curve in the direction sought with a large enough effect; inconclusive = small, poorly fitted or top-dose-only effect, or another doubt; inactive = no such curve, though single readings can be large; an effect the other way counts as inactive or inconclusive; also: % is scaled to controls: 0 for no effect and ±100 for the full control effect)
In short: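 Read-out is LipidTOX Red fluorescence (ex 595/em 615) imaged in HepG2 cells after 24 h compound exposure at 37 C, with Hoechst nuclear counterstain (ex 352/em 461) allowing per-cell normalisation.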

[10] = qHTS assay to identify small molecule antagonists of the estrogen receptor alpha (ER-alpha) signaling pathway using the BG1 cell line - cell viability counter screen (AID 743081);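 also: compound given together with 17beta-estradiol as the ER stimulus; nearly all actives have a fitted effect of over 45% in size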; also: potency is read from the fitted curve at half-maximal effect
[11] = qHTS assay to identify aromatase inhibitors - cell viability counter screen (AID 743084);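 also: cells stimulated with testosterone during compound exposure; nearly all actives have a fitted effect of over 55% in size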; also: potency is read from the fitted curve at half-maximal effect
[12] = qHTS assay to identify small molecule that activate the aryl hydrocarbon receptor (AhR) signaling pathway - cell viability counter screen (AID 743086); also: nearly all actives have a fitted effect of over 45% in size; also: potency is read from the fitted curve at half-maximal effect
In short: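 HepG2-AhR-luc (HG2L7.5c1) cells, 4000/well, treated 24 h at 37 C with compound; viability measured as CellTiter-Fluor fluorescence after 30 min in the same wells as the luciferase read.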

[13] = qHTS assay to identify small molecule antagonists of the thyroid receptor (TR) signaling pathway - cell viability counter screen (AID 743064); also: potency is read from the fitted curve at half-maximal effect; nearly all actives have a fitted effect of over 50% in size
In short: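 Fluorescence from CellTiter-Fluor, added after 23.5 h exposure at 37 °C, reported viability of GH3.TRE-Luc cells co-treated with compound and 1 nM T3. Measured in the same wells as the luciferase TR readout.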

[14] = qHTS assay to identify small molecule antagonists of the thyroid receptor (TR) signaling pathway (AID 743065); also: potency is read from the fitted curve at half-maximal effect; nearly all actives have a fitted effect of over 55% in size
In short: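 GH3.TRE-Luc rat pituitary cells (two TREs driving luciferase) were dosed with compound, then stimulated with 1 nM T3 (final) for 23.5 h at 37 C. ONE-Glo luminescence was the read-out, with CellTiter-Fluor fluorescence as the cytotoxicity counter-screen.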

[15] = molecular target: Nuclear receptor subfamily 1 group I member 2 (Rattus norvegicus) (UniProt Q9R1A7); test: Rat pregnane X receptor (rPXR) activation by small molecules, qHTS assay (AID 1346983); details: rPXR luciferase reporter cells, One-Glo luminescence, 24 h; max activation: stronger effect = higher value; also: % is scaled to controls: 0 for no effect and ±100 for the full control effect; nearly all actives have a fitted effect of over 20% in size
In short: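 Cell-based rPXR activation assay: rPXR cells, 2,000 per well, rested 5hr at 37 C, then exposed to compounds in DMSO for 24 hr at 37 C. Luciferase activity read by One-Glo luminescence after 30 min at room temperature.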

[16] = molecular target: Nuclear receptor subfamily 1 group I member 2 (Homo sapiens) (UniProt O75469); test: CYP3A4 induction through human pregnane X receptor (PXR) by small molecules, qHTS assay (AID 1346984); also: nearly all actives have a fitted effect of over 40% in size; also: potency is read from the fitted curve at half-maximal effect
In short: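 Human PXR activation is tracked via CYP3A4 promoter-luciferase in DPX-2 (HepG2) cells. Compounds treat cells for 24hr at 37C, and luminescence is read after One-Glo.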

[17] = molecular target: Nuclear receptor subfamily 1 group I member 2 (Homo sapiens) (UniProt O75469); test: Human pregnane X receptor (PXR) activation by small molecules, qHTS assay (AID 1346985); also: nearly all actives have a fitted effect of over 40% in size; also: potency is read from the fitted curve at half-maximal effect
In short: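 DPX-2 cells (HepG2 co-transfected with a PXR response element and a CYP3A4-promoter luciferase construct) were seeded at 2,000 per well, rested 5 hr at 37C, then exposed to DMSO-dissolved compounds for 24 hr. Activation was read as luciferase luminescence.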

Sequence of Aromatase (Homo sapiens) (P11511 whole entry, looked up): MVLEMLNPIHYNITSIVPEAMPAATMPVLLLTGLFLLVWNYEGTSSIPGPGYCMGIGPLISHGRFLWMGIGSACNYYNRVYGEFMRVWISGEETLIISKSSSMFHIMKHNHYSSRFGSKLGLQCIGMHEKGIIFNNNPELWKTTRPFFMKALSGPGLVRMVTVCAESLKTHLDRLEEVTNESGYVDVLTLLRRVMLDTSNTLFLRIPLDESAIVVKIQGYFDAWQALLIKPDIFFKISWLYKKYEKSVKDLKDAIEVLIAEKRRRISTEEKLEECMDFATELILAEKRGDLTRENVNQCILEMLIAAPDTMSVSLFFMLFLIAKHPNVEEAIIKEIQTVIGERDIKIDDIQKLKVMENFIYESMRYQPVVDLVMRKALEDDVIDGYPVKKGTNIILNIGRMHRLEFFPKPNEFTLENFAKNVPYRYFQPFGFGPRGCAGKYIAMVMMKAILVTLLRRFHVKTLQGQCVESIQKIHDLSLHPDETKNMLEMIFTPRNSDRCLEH
Sequence of Aryl hydrocarbon receptor (Homo sapiens) (P35869 whole entry, looked up): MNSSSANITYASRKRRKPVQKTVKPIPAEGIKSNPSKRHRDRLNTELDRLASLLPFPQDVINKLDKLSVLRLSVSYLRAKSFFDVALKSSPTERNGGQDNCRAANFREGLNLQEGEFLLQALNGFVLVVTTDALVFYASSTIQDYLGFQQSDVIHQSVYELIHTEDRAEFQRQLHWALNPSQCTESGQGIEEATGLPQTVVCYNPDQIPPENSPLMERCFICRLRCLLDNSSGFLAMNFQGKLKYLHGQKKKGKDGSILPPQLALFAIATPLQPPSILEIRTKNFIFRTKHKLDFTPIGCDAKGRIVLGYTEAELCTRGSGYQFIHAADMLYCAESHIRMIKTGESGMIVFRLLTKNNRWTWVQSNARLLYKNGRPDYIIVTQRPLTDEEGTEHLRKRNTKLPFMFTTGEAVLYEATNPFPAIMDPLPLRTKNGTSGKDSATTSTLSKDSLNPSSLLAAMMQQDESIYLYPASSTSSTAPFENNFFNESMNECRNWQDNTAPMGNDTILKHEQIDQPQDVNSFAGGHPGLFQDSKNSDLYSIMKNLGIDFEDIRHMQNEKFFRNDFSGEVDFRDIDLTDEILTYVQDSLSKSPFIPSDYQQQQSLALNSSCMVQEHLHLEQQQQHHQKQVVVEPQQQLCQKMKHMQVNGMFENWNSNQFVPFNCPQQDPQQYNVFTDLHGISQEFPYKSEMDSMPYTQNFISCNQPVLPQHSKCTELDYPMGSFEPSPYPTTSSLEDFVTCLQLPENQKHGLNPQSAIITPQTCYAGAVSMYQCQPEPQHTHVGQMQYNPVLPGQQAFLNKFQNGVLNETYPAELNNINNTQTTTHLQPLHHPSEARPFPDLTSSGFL
Sequence of Peroxisome proliferator-activated receptor gamma (Homo sapiens) (P37231 whole entry, looked up): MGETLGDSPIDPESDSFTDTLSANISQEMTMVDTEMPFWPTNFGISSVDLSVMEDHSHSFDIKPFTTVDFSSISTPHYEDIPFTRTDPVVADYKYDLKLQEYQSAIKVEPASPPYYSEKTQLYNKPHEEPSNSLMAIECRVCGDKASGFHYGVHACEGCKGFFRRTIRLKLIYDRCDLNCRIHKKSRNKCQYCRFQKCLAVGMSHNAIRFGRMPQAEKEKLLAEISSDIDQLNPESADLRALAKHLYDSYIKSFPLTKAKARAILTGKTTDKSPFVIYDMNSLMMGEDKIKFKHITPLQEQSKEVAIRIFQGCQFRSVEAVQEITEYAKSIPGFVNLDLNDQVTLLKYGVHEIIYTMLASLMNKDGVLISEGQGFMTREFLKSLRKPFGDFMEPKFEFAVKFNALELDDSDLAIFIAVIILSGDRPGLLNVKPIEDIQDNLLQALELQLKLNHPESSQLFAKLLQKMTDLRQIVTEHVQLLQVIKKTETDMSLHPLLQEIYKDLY
Sequence of Estrogen receptor (Homo sapiens) (P03372 whole entry, looked up): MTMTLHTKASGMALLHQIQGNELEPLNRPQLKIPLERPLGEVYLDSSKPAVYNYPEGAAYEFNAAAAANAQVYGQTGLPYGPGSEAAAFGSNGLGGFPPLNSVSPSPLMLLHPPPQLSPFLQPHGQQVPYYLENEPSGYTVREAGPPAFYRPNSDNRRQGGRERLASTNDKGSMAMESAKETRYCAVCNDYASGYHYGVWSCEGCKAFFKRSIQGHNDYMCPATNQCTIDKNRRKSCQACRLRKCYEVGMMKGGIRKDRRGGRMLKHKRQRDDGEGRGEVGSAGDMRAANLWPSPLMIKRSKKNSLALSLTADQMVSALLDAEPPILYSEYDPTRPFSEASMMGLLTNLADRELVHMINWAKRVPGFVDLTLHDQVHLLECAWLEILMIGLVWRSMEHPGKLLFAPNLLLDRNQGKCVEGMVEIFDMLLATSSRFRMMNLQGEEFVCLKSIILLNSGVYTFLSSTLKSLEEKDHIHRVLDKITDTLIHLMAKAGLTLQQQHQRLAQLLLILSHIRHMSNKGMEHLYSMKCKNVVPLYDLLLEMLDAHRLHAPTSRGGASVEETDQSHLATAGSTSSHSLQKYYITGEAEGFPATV
Sequence of Nuclear receptor subfamily 1 group I member 2 (Rattus norvegicus) (Q9R1A7 whole entry, looked up): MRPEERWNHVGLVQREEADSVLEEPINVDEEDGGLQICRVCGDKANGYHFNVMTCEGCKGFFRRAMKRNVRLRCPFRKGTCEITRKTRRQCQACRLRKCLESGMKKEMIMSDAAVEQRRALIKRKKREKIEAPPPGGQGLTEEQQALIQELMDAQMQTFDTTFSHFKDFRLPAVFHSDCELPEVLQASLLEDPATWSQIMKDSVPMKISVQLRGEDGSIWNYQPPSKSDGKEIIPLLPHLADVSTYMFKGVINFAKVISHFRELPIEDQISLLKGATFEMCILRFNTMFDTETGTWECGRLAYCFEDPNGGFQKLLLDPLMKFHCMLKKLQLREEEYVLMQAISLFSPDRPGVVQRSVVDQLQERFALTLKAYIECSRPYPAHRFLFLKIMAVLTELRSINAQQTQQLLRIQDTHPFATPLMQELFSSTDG

CC(CN(C)C)CN1c2ccccc2S(=O)(=O)c2ccccc21 (stereo not given)
inactive: Potency [1] | Potency [2] | Potency [3] | Potency [4] | Potency [5] | Potency [6] | Potency (Aromatase (Homo sapiens)) | Potency [7] | Potency [8] | Potency [9]

CCC(CN)CC(C)CCNCC(O)CNCC(C)CC(CC)CN (stereo not given)
inactive: Potency [2] | Potency [3] | Potency [4] | Potency [5] | Potency [6] | Potency [10] | Potency (Aromatase (Homo sapiens)) | Potency [11] | Potency [7] | Potency [12] | Potency [8] | PLD induction [9] -0.745% [at 7.66 µM]

Cc1cc(-n2c(=O)[nH]c(=O)n(C)c2=O)ccc1Oc1ccc(S(=O)(=O)C(F)(F)F)cc1
active: Potency [1] 9.44 µM
inactive: Potency [4] | Potency [10] | Potency (Aromatase (Homo sapiens)) | Potency [11] | Potency [7] | Potency [12] | Potency [9]

CO[C@H]1C[C@H](O[C@H]2[C@H](C)[C@@H](O[C@@H]3O[C@H](C)C[C@H](N(C)C)[C@H]3OC(C)=O)[C@@H](C)C[C@]3(CO3)C(=O)[C@H](C)[C@@H](OC(C)=O)[C@@H](C)[C@@H](C)OC(=O)[C@@H]2C)O[C@@H](C)[C@@H]1OC(C)=O
inactive: Potency [3] | Potency [10] | Potency (Aromatase (Homo sapiens)) | Potency [11] | Potency [7] | Potency [12] | Potency [8] | Potency [9]

CO[C@H]1C=CO[C@@]2(C)Oc3c(C)c(O)c4c(O)c(c(/C=N/N5CCN(C6CCCC6)CC5)c(O)c4c3C2=O)NC(=O)/C(C)=C\C=C[C@H](C)[C@H](O)[C@@H](C)[C@@H](O)[C@@H](C)[C@H](OC(C)=O)[C@@H]1C
inactive: Potency [3] | Potency [4] | Potency [7] | Potency [9]
active: Potency [2] 19 µM [inconclusive] | Potency [10] 26.6 µM | Potency (Aromatase (Homo sapiens)) 33.5 µM | Potency [11] 23.7 µM | Potency [12] 26.6 µM

CN(CC(=O)N1CCOCC1)Cc1c(Cl)cccc1NC(=O)c1ccccc1
active: Potency [7] 13.3 µM
inactive: Potency [3] | Potency [4] | Potency [5] | Potency [10] | Potency [11] | Potency [8] | Potency [9]

COc1cc(Br)c(C[N+]2(CCOCCC3CCC4CC3C4(C)C)CCOCC2)cc1OC (stereo not given)
inactive: Potency [3] | Potency [4] | Potency [5] | Potency [6] | Potency [10] | Potency [11] | Potency [7] | Potency [12] | Potency [8] | Potency [9]

CC(C)(C)NC[C@H](O)COc1ccccc1C1CCCC1
inactive: Potency [2] | Potency [3] | Potency [4] | Potency [5] | Potency [6] | Potency (Aromatase (Homo sapiens)) | Potency [11] | Potency [7] | Potency [8] | max activation [15] -2.28% | Potency [16] | Potency [17]
active: Potency [13] 9.02 µM | Potency [14] 12.7 µM

OCCN1CCN(CC/C=C2/c3ccccc3Sc3ccc(Cl)cc32)CC1
inactive: Potency [3] | Potency [10] | Potency (Aromatase (Homo sapiens)) | Potency [11] | Potency [7] | Potency [8] | max activation [15] -1.76% | Potency [16] | Potency [17]
active: Potency [13] 10.1 µM | Potency [14] 11.4 µM

CCOC(=O)CCC(=O)O[C@H]1[C@H](O[C@@H]2[C@@H](C)[C@H](O[C@H]3C[C@@](C)(OC)[C@@H](O)[C@H](C)O3)[C@@H](C)C(=O)O[C@H](CC)[C@@](C)(O)[C@H](O)[C@@H](C)C(=O)[C@H](C)C[C@@]2(C)O)O[C@H](C)C[C@@H]1N(C)C
inactive: Potency [2] | Potency [3] | Potency [4] | Potency [5] | Potency [6] | Potency (Aromatase (Homo sapiens)) | Potency [11] | Potency [7] | Potency [12] | Potency [8] | Potency [9]

CC(C)N1CCN(c2ccc(OC[C@H]3CO[C@](Cn4cncn4)(c4ccc(Cl)cc4Cl)O3)cc2)CC1
active: Potency [14] 4.52 µM | Potency [17] 5.62 µM
inactive: Potency [2] | Potency [4] | Potency [5] | Potency [11] | Potency [8] | max activation [15] -0.695% | Potency [16]

CCNC(=O)[C@@H]1CCCN1C(=O)[C@H](CCCN=C(N)N)NC(=O)[C@H](CC(C)C)NC(=O)[C@@H](CC(C)C)NC(=O)[C@H](Cc1ccc(O)cc1)NC(=O)[C@H](CO)NC(=O)[C@H](Cc1c[nH]c2ccccc12)NC(=O)[C@H](Cc1cnc[nH]1)NC(=O)[C@@H]1CCC(=O)N1
inactive: Potency [3] | Potency [6] | Potency (Aromatase (Homo sapiens)) | Potency [11] | Potency [7] | Potency [12] | Potency [8] | Potency [9]

COc1ccc(C(=O)Nc2ccccc2CCC2CCCCN2C)cc1 (stereo not given)
active: Potency [10] 2.98 µM
inactive: Potency [2] | Potency [4] | Potency [6] | Potency (Aromatase (Homo sapiens)) | Potency [7] | Potency [8] | Potency [9]

CC(CN(C)C)CN1c2ccccc2Sc2ccc(C(F)(F)F)cc21 (stereo not given)
inactive: Potency [3] | Potency [10] | Potency [11] | Potency [7] | max activation [15] 2.66%
active: Potency [14] 13.3 µM | Potency [16] 12.6 µM | Potency [17] 25.1 µM

CCNC(=O)[C@@H]1CCCN1C(=O)[C@H](CCCN=C(N)N)NC(=O)[C@H](CC(C)C)NC(=O)[C@@H](Cc1c[nH]c2ccccc12)NC(=O)[C@H](Cc1ccc(O)cc1)NC(=O)[C@H](CO)NC(=O)[C@H](Cc1c[nH]c2ccccc12)NC(=O)[C@H](Cc1cnc[nH]1)NC(=O)[C@@H]1CCC(=O)N1
inactive: Potency [7] | max activation [15] -27.8% | Potency [16] | Potency [17]
active: Potency [13] 1.5 µM | Potency [14] 1.33 µM | Potency [3] 10.7 µM | Potency [10] 10.6 µM | Potency (Aromatase (Homo sapiens)) 13.3 µM | Potency [11] 29.8 µM | Potency [12] 7.5 µM
